# Inconclusive results are not listed. Where a call stands in place of a potency, no number is given. Activity calls are given as the source filed them. Unless noted, calls follow the shape of the dose curve; as a rule, active = well fitted curve in the direction sought with a large enough effect in the repeat runs; inconclusive = weak or mixed curves; inactive = no such curve, though single readings can be large; an effect the other way counts as inactive or inconclusive.
# How the values were obtained:
# [1] = qHTS assay to identify small molecule agonists of the retinoic acid receptor (RAR) signaling pathway (AID 1159553); details: C3RL4 RARE luciferase reporter, agonist, 6 h; activation: at 73.3 µM (top of the series) unless noted; also: potency is read from the fitted curve at half-maximal effect
# Summary of the method: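 Compounds dissolved in DMSO were pinned onto C3RL4 cells seeded the previous day, and plates were held 6 hr at 37 C. RARE-driven luciferase output was then read by luminescence.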
# [2] = qHTS assay to identify small molecule antagonists of the retinoid acid receptor (RAR) signaling pathway - cell viability counter screen (AID 1159551); details: C3RL4 cells viability, ATP luminescence (CellTiter-Glo), 6 h; series mostly up to 92.4 µM; also: nearly all actives have a fitted effect of over 35% in size
# Summary of the method: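 Viability of C3RL4 cells is quantified from ATP by luminescence after 6 h treatment at 37 C with compounds and 1 uM retinol.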
# [3] = qHTS assay to identify small molecule antagonists of the retinoic acid receptor (RAR) signaling pathway (AID 1159552; also: nearly all actives have a fitted effect of over 50% in size; also: potency is read from the fitted curve at half-maximal effect); details: C3RL4 RARE luciferase reporter, retinol-stimulated, 6 h; series mostly up to 92.4 µM
# Summary of the method: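 Retinol at 1 uM final stimulated RARE-luciferase expression in C3RL4 cells exposed to test compounds for 6 hr at 37 C. Reduced luminescence, read 30 min after detection reagent, indicated pathway antagonism.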
# [4] = qHTS assay to identify small molecule antagonists of the estrogen related receptor (ERR) signaling pathway - cell viability counter screen (AID 1224818); details: ERR reporter cell line viability counter screen; series mostly up to 46.1 µM;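 also: viability measured after 17.5 h of compound exposure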
# Summary of the method: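 Cytotoxicity check run alongside the ERR antagonist screen: cells exposed to test compounds 17.5 h at 37 C, viability taken as CellTiter-Fluor fluorescence intensity.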
# [5] = qHTS assay to identify small molecule antagonists of the estrogen related receptor (ERR) signaling pathway (AID 1224819; also: nearly all actives have a fitted effect of over 50% in size); details: ERR reporter cell line, luciferase inhibition; series mostly up to 46.1 µM
# Summary of the method: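 ERR reporter cells were plated at 2,000 cells/well and left 6 h at 37 C/5% CO2 before pin-tool transfer of compounds in DMSO. After 18 h at 37 C, One-Glo was added and luminescence was read 30 min later at room temperature.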
# [6] = qHTS assay to identify small molecule agonists of the estrogen related receptor (ERR) signaling pathway (AID 1224820); details: ERR reporter cell line, luciferase agonist mode; series mostly up to 46.1 µM
# Summary of the method: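 After 6 h plating (2,000 cells/well) and 18 h compound treatment at 37 C, ERR cells were lysed with One-Glo and luminescence read after 30 min at room temperature.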
# [7] = tested on: estrogen-related receptor alpha (ERRalpha) with PGC-1alpha coactivator, human; experiment: qHTS assay to identify small molecule antagonists of the estrogen related receptor signaling pathway with the pleiotropic PPARgamma coactivator (PGC) (AID 1224821; calls by dose curve;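 also: lower luminescence signal means antagonism of PGC/ERR signalling; nearly all actives have a fitted effect of over 50% in size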); details: ERR/PGC reporter cell line, luciferase, antagonist mode; series mostly up to 46.1 µM
# Summary of the method: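 Luminescence from One-Glo luciferase reagent (30 min, room temperature) measured after 18 h compound treatment at 37 °C. Cells carry the PGC/ERR reporter and were seeded 6 h prior to dosing.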
# [8] = qHTS assay to identify small molecule antagonists of the estrogen related receptor signaling pathway with the pleiotropic PPARgamma coactivator (PGC) cell viability counter screen (AID 1224822;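 also: viability read after 17.5 h compound exposure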); details: ERR/PGC reporter cell line viability counter screen; series mostly up to 46.1 µM
# Summary of the method: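 Viable cell signal (CellTiter-Fluor, 30 min, 37 C/5% CO2) was measured in PGC/ERR cells after a 17.5 h compound incubation.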
# [9] = qHTS assay to identify small molecule agonists of the estrogen related receptor signaling pathway with the pleiotropic PPARgamma coactivator (PGC) (AID 1224823); details: ERR/PGC reporter cell line, luciferase agonist mode; series mostly up to 46.1 µM
# Summary of the method: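 Luminescence from One-Glo reagent (30 min, room temperature) was read after 18 h compound treatment at 37 C of PGC/ERR cells plated 6 h beforehand; compounds delivered in DMSO by pin tool.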
smiles,measurement,setting,value
O=S(=O)(O)c1ccc(N=Nc2c(O)ccc3ccccc23)cc1,Potency,[1],inactive
O=S(=O)(O)c1ccccc1/C=C/c1ccc(-c2ccc(/C=C/c3ccccc3S(=O)(=O)O)cc2)cc1,Potency,[2],inactive
same,Potency,[3],inactive
same,Potency,[1],inactive
CC[C@H](C)COC(=O)/C=C/c1ccc(N=Cc2ccc(OC)cc2)cc1,Potency,[3],inactive
same,Potency,[1],1.22 µM (active)
Nc1ccc(C(=O)O)c(O)c1,Potency,[2],inactive
same,Potency,[3],inactive
same,Potency,[1],inactive
CCc1cccc(CC)c1NC(=O)CN(CC(=O)O)CC(=O)O,Potency,[2],inactive
same,Potency,[3],inactive
same,Potency,[1],inactive
CCc1oc2ccccc2c1C(=O)c1cc(I)c(O)c(I)c1,Potency,[2],inactive
same,Potency,[3],inactive
same,Potency,[1],inactive
CCCCC/C=C\C/C=C\CCCCCCCC(=O)O,Potency,[2],inactive
same,Potency,[1],inactive
CCCCN(CCCC)CC(O)c1cc(Cl)cc2c1-c1ccc(Cl)cc1/C2=C/c1ccc(Cl)cc1 (centres undefined),Potency,[2],inactive
same,Potency,[1],inactive
same,outcome,[4],inactive
same,Potency,[5],inactive
same,outcome,[6],inactive
same,Potency,[7],inactive
same,Potency,[8],inactive
same,outcome,[9],inactive
CCCCCc1ccc(Cl)cc1,Potency,[2],inactive
same,Potency,[3],inactive
same,Potency,[1],inactive
CC(C(=O)O)c1ccc2c(c1)[nH]c1ccc(Cl)cc12 (centres undefined),Potency,[2],inactive
same,Potency,[3],inactive
same,Potency,[1],inactive
OC1CCC(C2CCCCC2)CC1 (centres undefined),Potency,[3],inactive
same,Potency,[1],inactive
O=C1NC(=O)[C@@H]2CC=CC[C@H]12,Potency,[2],inactive
same,Potency,[3],inactive
same,Potency,[1],inactive
Cc1c(N)cccc1C(F)(F)F,Potency,[3],inactive
same,Potency,[1],inactive
CCCCCCOC(=O)C(C)CC (centres undefined),Potency,[2],inactive
same,Potency,[3],inactive
same,Potency,[1],inactive
CC(C)NC[C@@H](O)COc1ccc(CC(N)=O)cc1,Potency,[2],inactive
same,Potency,[1],inactive
CC(C)(C)c1csc(-c2cc3cc(OCc4ccccc4CC(=O)O)ccc3o2)n1,Potency,[3],inactive
same,Potency,[1],inactive
Cc1ccc(C)cc1,Potency,[3],inactive
same,Potency,[1],inactive
CCCCNS(=O)(=O)c1ccc(C)cc1,Potency,[3],inactive
same,Potency,[1],inactive
CC(C)=CCNc1ncnc2c1ncn2[C@@H]1O[C@H](CO)[C@@H](O)[C@H]1O,Potency,[3],23.7 µM (active)
C#C[C@]1(OC(C)=O)CC[C@H]2[C@@H]3CCC4=C[C@@H](OC(C)=O)CC[C@@H]4[C@H]3CC[C@@]21C,Potency,[2],inactive
same,Potency,[1],inactive
O[C@@H]([C@H](O)[C@H](O)CBr)[C@H](O)CBr,Potency,[3],inactive
same,Potency,[1],inactive
CC(C)(C)NSc1nc2ccccc2s1,Potency,[3],inactive
same,activation,[1],7.05% [at 94.8 µM] (active)
O=[N+]([O-])c1ccc(O)cc1C(F)(F)F,Potency,[2],inactive
same,Potency,[3],inactive
same,Potency,[1],inactive
CCC(C)n1ncn(-c2ccc(N3CCN(c4ccc(OC[C@H]5CO[C@](Cn6cncn6)(c6ccc(Cl)cc6Cl)O5)cc4)CC3)cc2)c1=O (some centres undefined),Potency,[2],inactive
same,Potency,[1],inactive
C#C[C@]1(OC(C)=O)CC[C@H]2[C@@H]3CCC4=C/C(=N/O)CC[C@@H]4[C@H]3CC[C@@]21CC,Potency,[2],inactive
same,Potency,[1],inactive
CC1(C)CCC[C@]2(C)[C@H]3CC(=O)O[C@]3(C)CC[C@@H]12,Potency,[1],inactive

# Source: PubChem BioAssay (Tox21)
